Drawing on PubChem BioAssay (EPA / NIEHS), this text covers AC50 and outcome for eight compounds.

Assay [1] is described as follows: ATG_E_Box_CIS: Attagene CIS-FACTORIAL HepG2 Assay for human Enhancer Box (E-box) (AID 2282936). Conditions: HepG2 E-box cis-reporter transcription, actives raise or lower the signal. Summed up:
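E-box-driven reporter transcripts measured in transiently transfected HepG2 after 24 h exposure: RNA reverse-transcribed, PCR-amplified, fluorescently labelled, digested and resolved by capillary electrophoresis. Gain or loss relative to DMSO.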

Assay [2] in a line: ATG_M_61_CIS: Attagene CIS-FACTORIAL HepG2 Assay for M61 Transcription Factor (Internal Marker) (AID 2282937). The settings on record: HepG2 Attagene CIS-FACTORIAL M61 internal marker reporter; actives raise or lower the signal. In outline:
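Human liver HepG2, transient MRTU transfection (cis promoter elements), 24 h compound. Total RNA → oligo(dT) RT → PCR → FAM label → HpaI → CE. Internal background marker; bidirectional fitting, DMSO = baseline.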

The nature of assay [3]: ATG_EGR_CIS: Attagene CIS-FACTORIAL HepG2 Assay for human Early Growth Response 1 (EGR1) (AID 2282938). Conditions: HepG2 Attagene CIS-FACTORIAL EGR reporter mRNA; actives raise or lower the signal. In outline:
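Transient transfection of human HepG2 with multiple cis-regulated reporter units, chemical exposure 24 h, total RNA isolated. Reverse transcription, PCR, fluorescent labelling and capillary electrophoresis quantify reporter transcripts; activity fitted bidirectionally against DMSO.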

Assay [4] can be described thus: ATG_M_19_CIS: Attagene CIS-FACTORIAL HepG2 Assay for M19 Transcription Factor (Internal Marker) (AID 2282939). Conditions: HepG2 Attagene CIS-FACTORIAL M19 internal marker reporter; actives raise or lower the signal. In outline:
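HepG2 cells transiently transfected with cis-regulated multiplexed reporter units, dosed 24 h. Reporter mRNA quantified by RT-PCR and capillary electrophoresis; internal background marker fitted bidirectionally versus DMSO.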

The nature of assay [5]: ATG_ERE_CIS: Attagene CIS-FACTORIAL HepG2 Assay for Estrogen Response Element (ERE) (AID 2282940). Conditions: HepG2 ERE cis-reporter, Attagene RNA transcript; actives raise or lower the signal. Summed up: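 HepG2 cells transiently transfected with multiplexed cis-element reporter units, measuring endogenous transcription factor activity; ERE reporter mRNA quantified after 24 h exposure by RT-PCR, fluorescent labelling, HpaI digestion and capillary electrophoresis. Bidirectional change versus DMSO.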

Assay [6] is described as follows: ATG_Ets_CIS: Attagene CIS-FACTORIAL HepG2 Assay for human Erythroblast Transformation Specific (ETS) (AID 2282941). Conditions: HepG2 ETS cis-reporter transcription, actives raise or lower the signal. In outline: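 Multiplexed reporter transcript profiling: HepG2, 24 h treatment, total RNA to cDNA, PCR, 6-FAM labelling, HpaI cut, capillary electrophoresis. Gain- or loss-of-signal fitted against DMSO.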

Assay [7] has as its target Hepatocyte nuclear factor 3-beta (Homo sapiens) (UniProt Q9Y261). Briefly: ATG_FoxA2_CIS: Attagene CIS-FACTORIAL HepG2 Assay for human Forkhead box A2 (FOXA2) (AID 2282942). Conditions: HepG2 cis-reporter transcription factor activity, 24 h; actives raise or lower the signal. In outline:
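Transient MRTU transfection of HepG2 liver cells; 24 h treatment; total RNA → oligo(dT) RT → PCR → FAM primer extension → HpaI cut → CE. Bidirectional fit vs DMSO.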

Assay [8] is described as follows: ATG_FoxO_CIS: Attagene CIS-FACTORIAL HepG2 Assay for human Forkhead box O (FoxO) (AID 2282943). Conditions: HepG2 Attagene cis-reporter, FoxO element, mRNA; actives raise or lower the signal. In outline:
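Human hepatoma HepG2 cells carry transiently introduced reporter transcription units controlled by cis promoter elements. Chemical treatment lasted 24 h, and mRNA signal was compared with DMSO.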

The nature of assay [9]: ATG_GATA_CIS: Attagene CIS-FACTORIAL HepG2 Assay for human GATA Binding Protein (AID 2282944). Conditions: HepG2 GATA cis-element reporter, Attagene multiplex mRNA; actives raise or lower the signal. Summed up: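 HepG2 cells transiently transfected with multiplexed cis-element reporter units measure endogenous GATA activity; after 24 h compound exposure, reporter mRNA quantified by RT-PCR and capillary electrophoresis. Changes fitted in both directions vs DMSO.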

The nature of assay [10]: ATG_GLI_CIS: Attagene CIS-FACTORIAL HepG2 Assay for human Zinc Finger Protein GLI1 (AID 2282945). The settings on record: HepG2, Attagene cis-factorial reporter mRNA, GLI element; actives raise or lower the signal. In outline: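 Bidirectional curve fits relative to DMSO, using reporter mRNA levels from RT-PCR plus capillary electrophoresis. Cells were HepG2 transiently carrying cis-regulated reporter constructs, harvested 24 h after dosing.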

The target in assay [11] is Bile acid receptor (Homo sapiens) (UniProt Q96RI1). Briefly: ATG_IR1_CIS: Attagene CIS-FACTORIAL HepG2 Assay for human Nuclear Receptor Subfamily 1 Group H Member 4 (NR1H4), IR1 submotif (AID 2282946). The settings on record: IR1 reporter transcription, actives raise or lower the signal. Summed up:
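HepG2 cells transiently transfected with multiplexed cis-element reporter units read endogenous transcription factor activity. After 24 h compound exposure, reporter mRNA was quantified by RT-PCR, fluorescent labelling, HpaI digestion and capillary electrophoresis; bidirectional fitting versus DMSO baseline.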

Assay [12] in a line: ATG_ISRE_CIS: Attagene CIS-FACTORIAL HepG2 Assay for human Interferon Regulatory Factor 1 (IRF1) binding to an Interferon-Stimulated Response Element (ISRE) (AID 2282948). The settings on record: HepG2 ISRE cis-reporter (Attagene), mRNA transcription readout; actives raise or lower the signal. In outline: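 Signal reflects induction or loss of ISRE-linked reporter mRNA in transiently transfected HepG2 cells after a 24 h treatment, detected by fluorescent RT-PCR fragments on capillary electrophoresis and normalised to DMSO.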

The nature of assay [13]: ATG_M_32_CIS: Attagene CIS-FACTORIAL HepG2 Assay for M32 Transcription Factor (Internal Marker) (AID 2282949).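 Note: background control marker of the multiplexed CIS panel rather than a real target.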 Conditions: HepG2 Attagene cis-factorial M32 reporter, mRNA; actives raise or lower the signal. In outline: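 HepG2 human liver cells transiently transfected with cis-promoter-driven multiple reporter transcription units, dosed 24 h. Reporter mRNA quantified by RT-PCR, FAM-labelled primer extension, HpaI digest and capillary electrophoresis; bidirectional fit versus DMSO baseline.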

A short description of assay [14]: ATG_M_06_CIS: Attagene CIS-FACTORIAL HepG2 Assay for M06 Transcription Factor (Internal Marker) (AID 2282950). Conditions: HepG2 Attagene CIS-FACTORIAL M06 internal marker reporter; actives raise or lower the signal. Summed up: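 Internal background marker within multiplexed cis-reporter HepG2 system. Cells transiently transfected, dosed 24 h; reporter mRNA measured by RT-PCR, HpaI digestion and capillary electrophoresis. Bidirectional fit relative to DMSO.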

Assay [15] has as its target Hypoxia-inducible factor 1-alpha (Homo sapiens) (UniProt Q16665). Description: ATG_HIF1a_CIS: Attagene CIS-FACTORIAL HepG2 Assay for human Hypoxia Inducible Factor 1 (HIF1A) (AID 2282951). The settings on record: HepG2 Attagene cis-factorial HIF1a reporter transcription; actives raise or lower the signal. In outline:
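Transient MRTU transfection of human HepG2 liver cells, 24 h compound treatment, then total RNA isolation, oligo(dT) reverse transcription, PCR amplification, fluorescent labelling and capillary electrophoresis of reporter fragments. Gain or loss relative to DMSO.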

Assay [16] deals with Hepatocyte nuclear factor 6 (Homo sapiens) (UniProt Q9UBC0). Briefly: ATG_HNF6_CIS: Attagene CIS-FACTORIAL HepG2 Assay for human Hepatocyte Nuclear Factor 6 (HNF6) (AID 2282952). The settings on record: HepG2 Attagene cis-factorial HNF6 reporter transcription; actives raise or lower the signal. In outline: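 Endogenous factor activity read in transiently transfected HepG2 via promoter-regulated reporter transcripts. RNA harvested 24 h post-dosing, reverse-transcribed, PCR-amplified, FAM-labelled, HpaI-digested and resolved by capillary electrophoresis; fitted in both directions against DMSO.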

The target of assay [17] is Heat shock factor protein 1 (Homo sapiens) (UniProt Q00613). Description: ATG_HSE_CIS: Attagene CIS-FACTORIAL HepG2 Assay for human Heat Shock Transcription Factor 1 (HSE) (AID 2282953). The settings on record: HepG2 HSE cis-reporter, Attagene RNA transcription; actives raise or lower the signal. In outline:
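HepG2 cells transfected with cis-promoter reporter units sensing endogenous transcription factor activity; reporter mRNA quantified 24 h post-dose by RT-PCR and capillary electrophoresis of 6-FAM-labelled products. Bidirectional fitting against DMSO.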

Assay [18] in a line: ATG_MRE_CIS: Attagene CIS-FACTORIAL HepG2 Assay for human Metal Responsive Element (MRE) (AID 2282954). Conditions: HepG2 MRE cis-reporter transcription, Attagene multiplex; actives raise or lower the signal. In outline:
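Endogenous MRE-dependent transcription read as reporter mRNA in transiently transfected human HepG2 cells at 24 h. RNA reverse-transcribed, PCR-amplified, labelled and resolved by capillary electrophoresis; gain or loss relative to DMSO.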

A short description of assay [19]: ATG_PBREM_CIS: Attagene CIS-FACTORIAL HepG2 Assay for human Phenobarbital-responsive Enhancer Module (PBREM) (AID 2282955). Conditions: HepG2 PBREM cis-reporter, Attagene multiplexed transcription; actives raise or lower the signal. In outline: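 Endogenous transcription factors in human liver HepG2 cells drive a PBREM cis-element reporter, whose transcript level after 24 h treatment is quantified by RT-PCR with capillary electrophoresis; activity fitted in both directions against DMSO.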

Assay [20] is described as follows: ATG_GRE_CIS: Attagene CIS-FACTORIAL HepG2 Assay for human Glucocorticoid Response Elements (GRE) (AID 2282947). The settings on record: HepG2 GRE cis-reporter, Attagene multiplex mRNA; actives raise or lower the signal. Summed up:
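Reporter transcripts read by RT-PCR with capillary electrophoresis fluorescence after a 24 h chemical exposure of HepG2 cells transiently transfected with multiple cis-element reporter units. Gain or loss fitted against DMSO.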

Activity calls are given as the source filed them. Rule for the calls: active = hit-call score of the fitted dose curve at least 0.9, where 1 is the maximum; inactive = score below 0.9.

Sequence of Hepatocyte nuclear factor 6 (Homo sapiens) (Q9UBC0 whole entry, looked up): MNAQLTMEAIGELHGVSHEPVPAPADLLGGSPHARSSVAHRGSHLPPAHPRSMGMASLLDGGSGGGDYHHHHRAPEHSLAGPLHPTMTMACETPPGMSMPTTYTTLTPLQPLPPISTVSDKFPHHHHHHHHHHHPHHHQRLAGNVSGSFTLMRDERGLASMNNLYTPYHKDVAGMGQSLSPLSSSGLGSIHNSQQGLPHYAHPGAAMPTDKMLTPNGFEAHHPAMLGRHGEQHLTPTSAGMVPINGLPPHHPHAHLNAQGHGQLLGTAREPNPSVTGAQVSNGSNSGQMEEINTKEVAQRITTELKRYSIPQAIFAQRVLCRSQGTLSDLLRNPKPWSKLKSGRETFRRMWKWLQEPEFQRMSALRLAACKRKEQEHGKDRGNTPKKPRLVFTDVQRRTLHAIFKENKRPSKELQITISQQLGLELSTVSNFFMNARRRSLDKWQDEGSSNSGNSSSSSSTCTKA
Sequence of Heat shock factor protein 1 (Homo sapiens) (Q00613 whole entry, looked up): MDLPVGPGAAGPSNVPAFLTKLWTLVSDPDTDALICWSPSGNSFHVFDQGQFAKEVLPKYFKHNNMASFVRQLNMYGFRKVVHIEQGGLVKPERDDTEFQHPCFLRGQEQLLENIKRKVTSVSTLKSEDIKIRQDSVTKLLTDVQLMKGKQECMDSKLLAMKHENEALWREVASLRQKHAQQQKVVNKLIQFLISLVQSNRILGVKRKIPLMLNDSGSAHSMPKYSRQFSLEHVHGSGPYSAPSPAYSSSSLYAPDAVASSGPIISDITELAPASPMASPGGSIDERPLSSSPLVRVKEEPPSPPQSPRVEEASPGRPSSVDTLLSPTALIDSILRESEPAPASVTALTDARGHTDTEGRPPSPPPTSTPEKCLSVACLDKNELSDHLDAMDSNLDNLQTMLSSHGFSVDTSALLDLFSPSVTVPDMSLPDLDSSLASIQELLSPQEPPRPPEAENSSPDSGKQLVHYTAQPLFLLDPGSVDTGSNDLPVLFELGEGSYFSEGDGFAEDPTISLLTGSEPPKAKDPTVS
Sequence of Hypoxia-inducible factor 1-alpha (Homo sapiens) (Q16665 whole entry, looked up, the tested form may be a part): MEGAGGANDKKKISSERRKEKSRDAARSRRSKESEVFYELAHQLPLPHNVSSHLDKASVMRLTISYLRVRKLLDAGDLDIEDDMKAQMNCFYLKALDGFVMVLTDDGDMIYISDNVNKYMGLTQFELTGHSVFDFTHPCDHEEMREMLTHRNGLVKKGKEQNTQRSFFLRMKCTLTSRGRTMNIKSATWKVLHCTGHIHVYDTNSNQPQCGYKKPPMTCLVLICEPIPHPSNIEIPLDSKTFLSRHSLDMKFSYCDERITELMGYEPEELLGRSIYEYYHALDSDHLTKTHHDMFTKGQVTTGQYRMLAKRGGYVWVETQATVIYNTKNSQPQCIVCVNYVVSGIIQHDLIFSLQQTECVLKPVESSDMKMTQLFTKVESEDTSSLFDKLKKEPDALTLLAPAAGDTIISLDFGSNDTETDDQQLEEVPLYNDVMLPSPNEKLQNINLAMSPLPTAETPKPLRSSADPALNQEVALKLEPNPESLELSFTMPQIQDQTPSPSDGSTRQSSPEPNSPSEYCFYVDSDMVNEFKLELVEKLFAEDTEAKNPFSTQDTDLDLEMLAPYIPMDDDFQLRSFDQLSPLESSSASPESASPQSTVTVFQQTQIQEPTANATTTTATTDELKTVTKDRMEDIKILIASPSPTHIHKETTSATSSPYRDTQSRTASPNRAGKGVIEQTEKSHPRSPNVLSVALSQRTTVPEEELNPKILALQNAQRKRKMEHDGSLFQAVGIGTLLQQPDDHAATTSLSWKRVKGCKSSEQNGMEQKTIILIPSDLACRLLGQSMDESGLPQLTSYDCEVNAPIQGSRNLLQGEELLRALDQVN
Sequence of Hepatocyte nuclear factor 3-beta (Homo sapiens) (Q9Y261 whole entry, looked up): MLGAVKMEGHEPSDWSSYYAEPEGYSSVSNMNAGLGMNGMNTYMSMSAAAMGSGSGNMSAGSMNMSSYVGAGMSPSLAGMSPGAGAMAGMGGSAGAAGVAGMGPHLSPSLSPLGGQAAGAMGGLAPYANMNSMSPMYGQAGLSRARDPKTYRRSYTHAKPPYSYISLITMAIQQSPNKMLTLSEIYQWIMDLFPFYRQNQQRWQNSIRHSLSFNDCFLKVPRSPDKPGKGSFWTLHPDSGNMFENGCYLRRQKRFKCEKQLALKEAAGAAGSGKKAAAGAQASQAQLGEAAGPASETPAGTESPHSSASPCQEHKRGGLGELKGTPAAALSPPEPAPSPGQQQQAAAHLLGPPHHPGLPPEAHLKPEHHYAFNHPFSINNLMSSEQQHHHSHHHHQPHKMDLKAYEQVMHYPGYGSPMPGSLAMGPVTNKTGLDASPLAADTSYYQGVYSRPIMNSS
Sequence of Bile acid receptor (Homo sapiens) (Q96RI1 whole entry, looked up): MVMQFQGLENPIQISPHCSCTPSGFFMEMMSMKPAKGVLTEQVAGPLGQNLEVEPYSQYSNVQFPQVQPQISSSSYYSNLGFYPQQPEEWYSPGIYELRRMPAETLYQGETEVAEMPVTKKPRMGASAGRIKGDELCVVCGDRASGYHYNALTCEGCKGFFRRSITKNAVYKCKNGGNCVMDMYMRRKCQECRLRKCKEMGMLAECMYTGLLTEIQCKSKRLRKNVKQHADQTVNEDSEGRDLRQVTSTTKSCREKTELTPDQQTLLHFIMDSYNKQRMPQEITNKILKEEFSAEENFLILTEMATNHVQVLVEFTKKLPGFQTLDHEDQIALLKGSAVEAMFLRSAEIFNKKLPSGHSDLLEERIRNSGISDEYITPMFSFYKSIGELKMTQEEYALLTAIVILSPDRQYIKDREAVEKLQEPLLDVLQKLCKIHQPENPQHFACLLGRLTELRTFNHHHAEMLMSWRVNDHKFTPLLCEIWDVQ

`NC(=O)c1ccccc1Cl`: the AC50 in assay [1] is 61.1 µM (active); in assay [3], 67.2 µM (active); in [10], 139 µM (active); in assay [12] it was 100 µM (active); in assay [17], 62.7 µM (active). In addition, the call in assay [2], in [4], in assay [5], in [6], in assay [7] and in [8] was inactive. Besides, the outcome in assay [9], in [11], in assay [13], in assay [14], in [15] and in assay [16] was inactive. Besides, the result in [18] and in [19] was inactive.

As for `c1ccc2c(c1)c1cccc3ccc4cccc2c4c31`, the outcome in assay [1], in assay [2], in assay [3], in [4], in assay [5] and in assay [6] was inactive. The call in [7], in assay [8], in [9], in assay [11], in assay [20] and in [12] was inactive. Further, the call in [13], in [14], in [15], in assay [16], in assay [17] and in assay [18] was inactive. In assay [19], the result was inactive.

On to `CC(C)=CCO`, for which the result in [1], in [2], in assay [3], in assay [4], in assay [5] and in [6] was inactive. Also, the compound was called inactive in assay [7], in assay [8], in assay [9], in assay [10], in [12] and in assay [13]. Also, the call in [14], in [15], in assay [16], in [17] and in assay [18] was inactive.

`COc1ccnc(CS(=O)c2nc3cc(OC(F)F)ccc3[nH]2)c1OC` (configuration not stated): the result in assay [1], in [2], in assay [3], in assay [4], in assay [5] and in assay [6] was inactive. For the same compound, the compound was classed as inactive in assay [7], in assay [8], in assay [9], in [10], in assay [20] and in [12]. The call in assay [13], in [14], in assay [15], in assay [16], in assay [17] and in assay [18] was inactive. Further, the result in assay [19] was inactive.

With `CCCCCC(=O)OCCc1ccccc1`, the result in assay [1], in [2], in assay [3], in assay [4], in assay [5] and in assay [6] was inactive. The call in assay [7], in assay [8], in [9], in [10], in assay [20] and in [12] was inactive. Further, the outcome in [13], in assay [14], in assay [15], in assay [16], in assay [17] and in assay [18] was inactive. Moreover, the outcome in [19] was inactive.

As for `CN1[C@@H]2CC(OC(=O)[C@H](CO)c3ccccc3)C[C@H]1[C@@H]1O[C@@H]12` (some centres not stated), the outcome in [1], in assay [2], in assay [3], in assay [4], in [5] and in assay [6] was inactive. The outcome in assay [7], in assay [8], in [9], in assay [12], in assay [13] and in assay [14] was inactive. Also, the result in assay [18] and in assay [19] was inactive.

For the compound `C=C(C)[C@@H]1CCC2=CC(=O)C[C@@H](C)[C@]2(C)C1`, the outcome in [1], in assay [2], in assay [3], in [4], in assay [5] and in assay [6] was inactive. Also, the compound was classed as inactive in [7], in assay [8], in [9], in [10], in [12] and in [13]. In addition, the compound was classed as inactive in assay [14], in assay [15], in assay [16], in [17] and in [18].

In the case of `O=C(O)c1cccc(C(F)(F)F)c1`, the result in [1], in assay [2], in [3], in assay [4], in [5] and in assay [6] was inactive. In addition, the outcome in assay [7], in [8], in [9], in [10], in [20] and in [12] was inactive. The compound was called inactive in [13], in assay [14], in [16], in assay [17], in assay [18] and in assay [19].
